# Inconclusive results are not listed. Calls of active or inactive are those of the source. Calls follow the shape of the dose curve; as a rule, active = well fitted curve in the direction sought with a large enough effect; inconclusive = small, poorly fitted or top-dose-only effect, or another doubt; inactive = no such curve, though single readings can be large; an effect the other way counts as inactive or inconclusive.
# Tests used:
# [1] = Quantitative High-Throughput drug screen in 47 multiple myeloma cell lines against the NCATS MIPE library collection: KHM11_PLB cell viability assay (AID 1918962); also: nearly all actives have a fitted effect of over 35% in size
# Procedure, shortened: (§1)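 Luminescent ATP measurement with CellTiter-Glo gives viability, scaled between DMSO-only wells (100%) and media-only wells (0%). Cells, 500 per well, faced library compounds for 48 hours at 37C.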
# [2] = Quantitative High-Throughput drug screen in 47 multiple myeloma cell lines against the NCATS MIPE library collection: JIM3_ECACC cell viability assay (AID 1918963; also: nearly all actives have a fitted effect of over 35% in size)
# Procedure, shortened: as §1
# [3] = Quantitative High-Throughput drug screen in 47 multiple myeloma cell lines against the NCATS MIPE library collection: INA6_PLB cell viability assay (AID 1918965; also: nearly all actives have a fitted effect of over 55% in size)
# Procedure, shortened: (§2)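 Steps: seed 500 cells per well; pin-transfer MIPE 4.0 library; incubate 48 h at 37C, 5% CO2, humidified; add CellTiter-Glo, 5 min room temperature; read luminescence.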
# [4] = Quantitative High-Throughput drug screen in 47 multiple myeloma cell lines against the NCATS MIPE library collection: JJN3_DSMZ cell viability assay (AID 1918966; also: nearly all actives have a fitted effect of over 50% in size)
# Procedure, shortened: (§3)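 Primary qHTS used for cherry-picking: cells at 500/well, library compounds for 48 h (37C, 5% CO2), luminescent ATP assay.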
# [5] = Quantitative High-Throughput drug screen in 47 multiple myeloma cell lines against the NCATS MIPE library collection: Karpas25_ECACC cell viability assay (AID 1918968; also: nearly all actives have a fitted effect of over 35% in size)
# Procedure, shortened: as §3
# [6] = Quantitative High-Throughput drug screen in 47 multiple myeloma cell lines against the NCATS MIPE library collection: KMS27_JCRB cell viability assay (AID 1918970); also: nearly all actives have a fitted effect of over 30% in size
# Procedure, shortened: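 Viability inhibition screen, 48 h compound exposure, luminescent ATP read-out.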
# [7] = Quantitative High-Throughput drug screen in 47 multiple myeloma cell lines against the NCATS MIPE library collection: KMS12BM_JCRB cell viability assay (AID 1918971); also: nearly all actives have a fitted effect of over 35% in size
# Procedure, shortened: (§4)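 CellTiter-Glo luminescence (ATP) after 48 h compound exposure, 37C/5% CO2; 500 cells/well; MIPE 4.0 approved/investigational drugs pinned in; DMSO = 100%, media only = 0% viability.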
# [8] = Quantitative High-Throughput drug screen in 47 multiple myeloma cell lines against the NCATS MIPE library collection: KMS12PE_JCRB cell viability assay (AID 1918972); also: nearly all actives have a fitted effect of over 30% in size
# Procedure, shortened: as §2
# [9] = Quantitative High-Throughput drug screen in 47 multiple myeloma cell lines against the NCATS MIPE library collection: KMS20_JCRB cell viability assay (AID 1918973); also: nearly all actives have a fitted effect of over 45% in size
# Procedure, shortened: as §3
# [10] = Quantitative High-Throughput drug screen in 47 multiple myeloma cell lines against the NCATS MIPE library collection: KMS21BM_JCRB cell viability assay (AID 1918974); conditions: ATP luminescence, 48 h; viability: at 45.8 µM (top of the series) unless noted
# Procedure, shortened: as §3
# [11] = Quantitative High-Throughput drug screen in 47 multiple myeloma cell lines against the NCATS MIPE library collection: MMM1_PLB cell viability assay (AID 1918976); also: nearly all actives have a fitted effect of over 35% in size
# Procedure, shortened: (§5)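 Inhibition of viability over 48 h was scored by ATP content (CellTiter-Glo) in 500-cell wells. Zero and full viability were defined by media-only and DMSO-only wells.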
# [12] = Quantitative High-Throughput drug screen in 47 multiple myeloma cell lines against the NCATS MIPE library collection: MOLP8_DSMZ cell viability assay (AID 1918977); also: nearly all actives have a fitted effect of over 45% in size
# Procedure, shortened: as §5
# [13] = Quantitative High-Throughput drug screen in 47 multiple myeloma cell lines against the NCATS MIPE library collection: NCIH929_DSMZ cell viability assay (AID 1918978); also: nearly all actives have a fitted effect of over 35% in size
# Procedure, shortened: as §5
# [14] = Quantitative High-Throughput drug screen in 47 multiple myeloma cell lines against the NCATS MIPE library collection: OCIMY1_PLB cell viability assay (AID 1918979); also: nearly all actives have a fitted effect of over 35% in size
# Procedure, shortened: as §5
# [15] = Quantitative High-Throughput drug screen in 47 multiple myeloma cell lines against the NCATS MIPE library collection: MM1S_ATCC cell viability assay (AID 1918980); also: nearly all actives have a fitted effect of over 45% in size
# Procedure, shortened: as §5
# [16] = Quantitative High-Throughput drug screen in 47 multiple myeloma cell lines against the NCATS MIPE library collection: MM1R_ATCC cell viability assay (AID 1918981); also: nearly all actives have a fitted effect of over 35% in size
# Procedure, shortened: as §5
# [17] = Quantitative High-Throughput drug screen in 47 multiple myeloma cell lines against the NCATS MIPE library collection: LP1_DSMZ cell viability assay (AID 1918982); also: nearly all actives have a fitted effect of over 35% in size
# Procedure, shortened: as §5
# [18] = Quantitative High-Throughput drug screen in 47 multiple myeloma cell lines against the NCATS MIPE library collection: JIM1_ECACC cell viability assay (AID 1918964)
# Procedure, shortened: as §3
# [19] = Quantitative High-Throughput drug screen in 47 multiple myeloma cell lines against the NCATS MIPE library collection: H1112_PLB cell viability assay (AID 1918967; also: nearly all actives have a fitted effect of over 30% in size)
# Procedure, shortened: as §3
# [20] = Quantitative High-Throughput drug screen in 47 multiple myeloma cell lines against the NCATS MIPE library collection: KMS26_JCRB cell viability assay (AID 1918975); also: nearly all actives have a fitted effect of over 45% in size
# Procedure, shortened: as §4
# Potency is read from the fitted curve at half-maximal effect.
Compound,Potency [1],Potency [2],Potency [3],Potency [4],Potency [5],Potency [6],Potency [7],Potency [8],Potency [9],Potency [10],Potency [11],Potency [12],Potency [13],Potency [14],Potency [15],Potency [16],Potency [17],Potency [18],Potency [19],Potency [20]
O=C(NCCCNc1nc(Nc2cccc(NC(=O)N3CCCC3)c2)ncc1I)c1cccs1,1.32 µM (active),5.26 µM (active),0.662 µM (active),16.6 µM (active),5.26 µM (active),inactive,18.7 µM (active),inactive,3.32 µM (active),inactive,23.5 µM (active),5.26 µM (active),5.9 µM (active),18.7 µM (active),18.7 µM (active),20.9 µM (active),18.7 µM (active),,,
C=CC(=O)Nc1cc2c(Nc3ccc(F)c(Cl)c3)ncnc2cc1C#CC(C)(C)N1CCN(C)CC1,2.09 µM (active),1.66 µM (active),,5.26 µM (active),0.526 µM (active),0.833 µM (active),,0.833 µM (active),0.296 µM (active),0.332 µM (active),5.26 µM (active),1.05 µM (active),0.833 µM (active),4.69 µM (active),2.09 µM (active),1.32 µM (active),9.35 µM (active),1.05 µM (active),1.87 µM (active),1.66 µM (active)
c1nc2nc(Nc3ccc(N4CCOCC4)cc3)nc(NC3CCCCC3)c2[nH]1,14.8 µM (active),3.72 µM (active),2.96 µM (active),18.7 µM (active),5.26 µM (active),5.9 µM (active),,1.66 µM (active),4.69 µM (active),,10.5 µM (active),8.33 µM (active),3.72 µM (active),16.6 µM (active),5.9 µM (active),14.8 µM (active),,,5.9 µM (active),16.6 µM (active)
CCCCCCCCCC(=O)N[C@@H](Cc1c[nH]c2ccccc12)C(=O)N[C@H](CC(N)=O)C(=O)N[C@@H](CC(=O)O)C(=O)N[C@@H]1C(=O)NCC(=O)N[C@@H](CCCN)C(=O)N[C@@H](CC(=O)O)C(=O)N[C@H](C)C(=O)N[C@@H](CC(=O)O)C(=O)NCC(=O)N[C@H](CO)C(=O)N[C@@H]([C@@H](C)CC(=O)O)C(=O)N[C@@H](CC(=O)c2ccccc2N)C(=O)O[C@@H]1C,inactive,inactive,,,inactive,inactive,inactive,inactive,,,,inactive,inactive,inactive,,inactive,,inactive,,
CCOc1cc2ncc(C#N)c(Nc3ccc(F)c(Cl)c3)c2cc1NC(=O)C=CCN(C)C,20.9 µM (active),18.7 µM (active),0.526 µM (active),9.35 µM (active),0.662 µM (active),,5.26 µM (active),,4.69 µM (active),,18.7 µM (active),20.9 µM (active),5.9 µM (active),18.7 µM (active),0.296 µM (active),4.18 µM (active),10.5 µM (active),,5.26 µM (active),20.9 µM (active)
CCNC(=O)Nc1ccc2ncc(Nc3ccc(C)cc3)nc2n1,3.72 µM (active),4.69 µM (active),,,5.9 µM (active),0.526 µM (active),,2.35 µM (active),,,14.8 µM (active),,7.43 µM (active),,,18.7 µM (active),,0.935 µM (active),5.9 µM (active),
Cc1cn2c(-c3cn[nH]c3)cnc2c(Nc2ccc(C(=O)N3CCNCC3)cc2F)n1,16.6 µM (active),23.5 µM (active),,,18.7 µM (active),,14.8 µM (active),5.26 µM (active),18.7 µM (active),,14.8 µM (active),,8.33 µM (active),,4.69 µM (active),,,2.09 µM (active),20.9 µM (active),16.6 µM (active)
CC(C)C[C@H](NC(=O)CNC(=O)c1cc(Cl)ccc1Cl)B(O)O,0.0469 µM (active),0.105 µM (active),,0.105 µM (active),,0.118 µM (active),0.132 µM (active),0.0743 µM (active),0.132 µM (active),,9.35 µM (active),,0.0372 µM (active),0.0662 µM (active),0.0418 µM (active),0.0418 µM (active),0.132 µM (active),0.105 µM (active),0.105 µM (active),0.118 µM (active)
C[C@@]12O[C@@H](C[C@]1(O)CO)n1c3ccccc3c3c4c(c5c6ccccc6n2c5c31)CNC4=O,0.0662 µM (active),0.526 µM (active),0.0743 µM (active),0.418 µM (active),0.296 µM (active),,,,0.148 µM (active),,3.32 µM (active),0.209 µM (active),0.469 µM (active),2.35 µM (active),1.05 µM (active),0.833 µM (active),5.26 µM (active),,1.48 µM (active),5.9 µM (active)
